{
  "source": "PubChem BioAssay (NCATS)",
  "key": {"[1]": {"test": "Viability qHTS for spleen associated tyrosine kinase inhibitor (SYKi) naive MV4-11 cells (AID 1963823); also: nearly all actives have a fitted effect of over 40% in size; also: potency is read from the fitted curve at half-maximal effect", "conditions": "MV4-11 AML viability, CellTiter-Glo luminescence, 72 h; series mostly up to 45 µM", "method_in_brief": "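Viability of MV4-11 AML cells lacking prior SYK inhibitor exposure is scored by CellTiter-Glo luminescence following 72 hr compound incubation at 37 C, 5% CO2, seeded at 500 cells per well.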"}, "[2]": {"test": "Viability qHTS for spleen associated tyrosine kinase inhibitor (SYKi) drug resistant MV4-11 cells (AID 1963824); also: nearly all actives have a fitted effect of over 35% in size; also: potency is read from the fitted curve at half-maximal effect", "conditions": "SYKi-resistant MV4-11 viability, CellTiter-Glo, 72 h; series mostly up to 45 µM", "method_in_brief": "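SYK inhibitor-resistant MV4-11 AML cells, 500 per well, added to predispensed compounds and incubated 72 hr at 37 C, 5% CO2. Viability measured by CellTiter-Glo luminescence after 10 min at room temperature.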"}},
  "note": "Records with an inconclusive call do not appear. Entries that show only a call come without a potency. Unmarked numbers belong to inactive results. Active and inactive are the calls of the source. Calls follow the shape of the dose curve; as a rule, active = well fitted cell-killing curve with a large enough effect; inconclusive = small, poorly fitted or top-dose-only effect, or effect the other way; inactive = no such curve, though single readings can be large or run the other way.",
  "data": [
    {"compound": "N#CC1C(=O)Nc2scc(-c3ccc(-c4ccccc4O)cc3)c2C1=O", "note": "(centres undefined)", "values": [
      {"measurement": "Potency", "setting": "[1]", "value": "inactive"},
      {"measurement": "Potency", "setting": "[2]", "value": "inactive"}
    ]},
    {"compound": "Cn1ccnc1CCOC(c1cc2nccc(C(=O)O)c2[nH]1)c1ccccc1Cl", "note": "(centres undefined)", "values": [
      {"measurement": "Potency", "setting": "[1]", "value": "inactive"},
      {"measurement": "Potency", "setting": "[2]", "value": "inactive"}
    ]},
    {"compound": "CCC1CC2C(C)=CC3CCCCC3C2(C)C2(OC(=O)C(C)(O)OC2=O)O1", "note": "(centres undefined)", "values": [
      {"measurement": "Potency", "setting": "[1]", "value": "12.8 µM (active)"},
      {"measurement": "Potency", "setting": "[2]", "value": "10.1 µM (active)"}
    ]},
    {"compound": "CC1=CC(=O)CC(C)(C)C1(O)CCC(C)O", "note": "(centres undefined)", "values": [
      {"measurement": "Potency", "setting": "[1]", "value": "inactive"},
      {"measurement": "Potency", "setting": "[2]", "value": "inactive"}
    ]},
    {"compound": "CC(=O)N[C@H]1[C@H](O[C@H]2CC[C@@]3(C)C(CC[C@]4(C)C3CC=C3C5CC(C)(C)CC[C@]5(C(=O)O)[C@H](O[C@@H]5O[C@H](CO)[C@@H](O)[C@H](O)[C@H]5O)C[C@]34C)C2(C)C)O[C@H](CO[C@@H]2OC[C@H](O)[C@H](O)[C@H]2O[C@@H]2OC[C@@H](O)[C@H](O)[C@H]2O)[C@@H](O)[C@@H]1O", "note": "(some centres undefined)", "values": [
      {"measurement": "viability (% of control)", "setting": "[1]", "value": "57% [at 9.25 µM]"},
      {"measurement": "viability, % of control", "setting": "[2]", "value": "81.4% [at 9.25 µM]"}
    ]},
    {"compound": "Cc1ncc(CCCN(C)C)cc1Nc1ncc2c(n1)-c1ccc(C(F)(F)F)cc1NC(=S)C2", "values": [
      {"measurement": "Potency", "setting": "[1]", "value": "0.0517 µM (active)"},
      {"measurement": "Potency", "setting": "[2]", "value": "0.0206 µM (active)"}
    ]},
    {"compound": "O=C1C=CC2OC(c3ccccc3)C(O)C2O1", "note": "(centres undefined)", "values": [
      {"measurement": "Potency", "setting": "[1]", "value": "6.51 µM (active)"},
      {"measurement": "Potency", "setting": "[2]", "value": "4.11 µM (active)"}
    ]},
    {"compound": "COc1cc2ncnc(N3CCC(Oc4cnc5ccccc5n4)C3)c2cc1OC", "note": "(centres undefined)", "values": [
      {"measurement": "Potency", "setting": "[1]", "value": "0.58 µM (active)"},
      {"measurement": "Potency", "setting": "[2]", "value": "0.411 µM (active)"}
    ]},
    {"compound": "COC(=O)c1ccnc(-c2cc(C(=O)Nc3ccc(C4(N)CC4)cc3)ccn2)c1", "values": [
      {"measurement": "Potency", "setting": "[1]", "value": "inactive"},
      {"measurement": "Potency", "setting": "[2]", "value": "inactive"}
    ]},
    {"compound": "COc1ccc(C2=NC(c3ccc(Cl)cc3)C(c3ccc(Cl)cc3)N2C(=O)N2CCNC(=O)C2)c(OC(C)C)c1", "note": "(centres undefined)", "values": [
      {"measurement": "Potency", "setting": "[1]", "value": "16.4 µM (active)"},
      {"measurement": "Potency", "setting": "[2]", "value": "18.4 µM (active)"}
    ]},
    {"compound": "CC1=C(C)C(=O)OC(C(C)C2CCC3C4C5OC5C5(O)CC(OC6OC(CO)C(OC7OC(C)C(O)C(O)C7O)C(O)C6O)CC(O)C5(C)C4CCC23C)C1", "note": "(centres undefined)", "values": [
      {"measurement": "Potency", "setting": "[1]", "value": "inactive"},
      {"measurement": "Potency", "setting": "[2]", "value": "inactive"}
    ]},
    {"compound": "COc1cc(/C=C/C(=O)O[C@H]2[C@@H]3C=CO[C@@H](O[C@@H]4O[C@H](CO)[C@@H](O)[C@H](O)[C@H]4O)[C@@H]3[C@@]3(CO)O[C@@H]23)ccc1O", "values": [
      {"measurement": "Potency", "setting": "[1]", "value": "inactive"},
      {"measurement": "Potency", "setting": "[2]", "value": "inactive"}
    ]},
    {"compound": "CC(C(=O)O)C1CCC2(C)C3C(=O)C=C4C(CCC(=O)C4(C)C)C3(C)CCC12C", "note": "(centres undefined)", "values": [
      {"measurement": "Potency", "setting": "[1]", "value": "inactive"},
      {"measurement": "Potency", "setting": "[2]", "value": "inactive"}
    ]},
    {"compound": "CC1=C(C(=O)O)/C(=C\\CO[C@@H]2O[C@H](CO)[C@@H](O)[C@H](O)[C@H]2O)C(OC(=O)/C=C\\c2ccc(O)cc2)C1", "note": "(some centres undefined)", "values": [
      {"measurement": "Potency", "setting": "[1]", "value": "inactive"},
      {"measurement": "Potency", "setting": "[2]", "value": "inactive"}
    ]},
    {"compound": "C[C@]1(O)CC[C@@H]2C(C(=O)O)=CO[C@@H](O[C@@H]3O[C@H](COC(=O)c4ccc(O)cc4)[C@@H](O)[C@H](O)[C@H]3O)[C@@H]21", "values": [
      {"measurement": "Potency", "setting": "[1]", "value": "inactive"},
      {"measurement": "Potency", "setting": "[2]", "value": "inactive"}
    ]},
    {"compound": "CC(C)(O)c1ccc2c(c1)C(=O)CC1[C@](C)(CO)CCC[C@]21C", "note": "(some centres undefined)", "values": [
      {"measurement": "Potency", "setting": "[1]", "value": "inactive"},
      {"measurement": "Potency", "setting": "[2]", "value": "inactive"}
    ]},
    {"compound": "CC1(C)S[C@@H]2[C@H](NC(=O)[C@H](N)c3ccc(O)cc3)C(=O)N2[C@H]1C(=O)O", "values": [
      {"measurement": "Potency", "setting": "[1]", "value": "inactive"},
      {"measurement": "Potency", "setting": "[2]", "value": "inactive"}
    ]},
    {"compound": "Cn1cc(C2=C(c3coc4ccccc34)C(=O)NC2=O)c2cc(Br)ccc21", "values": [
      {"measurement": "Potency", "setting": "[1]", "value": "14.6 µM (active)"},
      {"measurement": "Potency", "setting": "[2]", "value": "7.31 µM (active)"}
    ]},
    {"compound": "C/C1=C/CCC2=CC(OC2=O)C(C)(C)/C=C/C1=O", "note": "(centres undefined)", "values": [
      {"measurement": "Potency", "setting": "[1]", "value": "0.517 µM (active)"},
      {"measurement": "Potency", "setting": "[2]", "value": "0.517 µM (active)"}
    ]},
    {"compound": "C#Cc1cccc(Nc2nc3cc(C(=O)O)ccc3c3cncnc23)c1", "values": [
      {"measurement": "Potency", "setting": "[1]", "value": "5.17 µM (active)"},
      {"measurement": "Potency", "setting": "[2]", "value": "2.91 µM (active)"}
    ]},
    {"compound": "Cc1onc(-c2c(F)cccc2Cl)c1C(=O)N[C@@H]1C(=O)N2[C@@H]1SC(C)(C)[C@@H]2C(=O)O", "values": [
      {"measurement": "Potency", "setting": "[1]", "value": "inactive"},
      {"measurement": "Potency", "setting": "[2]", "value": "13 µM (active)"}
    ]},
    {"compound": "CC(=O)c1c(O)cc2c(c1C)C(=O)CC(O)C2", "note": "(centres undefined)", "values": [
      {"measurement": "Potency", "setting": "[1]", "value": "inactive"},
      {"measurement": "Potency", "setting": "[2]", "value": "inactive"}
    ]},
    {"compound": "CC1C2=CC(=O)OC2(O)CC2C1CCC1C(C)(C)CCC(O)C21C", "note": "(centres undefined)", "values": [
      {"measurement": "Potency", "setting": "[1]", "value": "12.8 µM (active)"},
      {"measurement": "Potency", "setting": "[2]", "value": "4.53 µM (active)"}
    ]},
    {"compound": "CC(C)(C)c1ccc(C(=O)Nc2cn3cc(-n4ccnc4)ccc3n2)cc1", "values": [
      {"measurement": "Potency", "setting": "[1]", "value": "1.84 µM (active)"},
      {"measurement": "Potency", "setting": "[2]", "value": "5.17 µM (active)"}
    ]},
    {"compound": "COC1CC(O[C@H]2CC[C@]3(C)C4CC[C@@]5(C)C(=O)[C@]4(CC[C@@H]3C2)CC[C@@H]5C2=CC(=O)OC2)OC(C)C1OC1OC(COC2OC(CO)C(O)C(O)C2O)C(O)C(O)C1O", "note": "(some centres undefined)", "values": [
      {"measurement": "Potency", "setting": "[1]", "value": "1.1 µM (active)"},
      {"measurement": "Potency", "setting": "[2]", "value": "1.23 µM (active)"}
    ]},
    {"compound": "NCCCC[C@H](NC(=O)[C@@H]1Cc2ccccc2CN1C(=O)CCC(=O)c1ccccc1)C(=O)NCC(c1ccccc1)c1ccccc1", "values": [
      {"measurement": "Potency", "setting": "[1]", "value": "20.6 µM (active)"},
      {"measurement": "Potency", "setting": "[2]", "value": "13 µM (active)"}
    ]},
    {"compound": "CC1CCC2(NC1)OC1C(O)C3C4CCC5CC(O[C@@H]6O[C@H](CO)[C@@H](O)[C@H](O)[C@H]6O[C@@H]6O[C@@H](C)[C@H](O)[C@@H](O)[C@H]6O)CCC5(C)C4CCC3(C)C1C2C", "note": "(some centres undefined)", "values": [
      {"measurement": "Potency", "setting": "[1]", "value": "inactive"},
      {"measurement": "Potency", "setting": "[2]", "value": "inactive"}
    ]}
  ]
}
